From PubChem BioAssay (EPA / NIEHS) come the findings set out here.

Records with an inconclusive call do not appear. Active and inactive are the calls of the source. Rule for the calls: active = hit-call score of the fitted dose curve at least 0.9, where 1 is the maximum; inconclusive = response in the unintended direction; inactive = score below 0.9.

Test [1] addresses human Casein Kinase 1-delta (CK1D), CSNK1D (gene 1453) (UniProt P48730). Description: NVS_ENZ_hCK1D: NovaScreen (NVS) Enzymatic Assay for human Casein Kinase 1-delta (CK1D) (AID 2283148). An outline of the steps: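 Recombinant human CK1-delta, cell-free; fluorescent substrate with electrophoretic mobility-shift separation of product, read 1 h after dosing. Single 25 uM duplicate screen, then concentration-response up to 50 uM; loss of signal vs DMSO.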

For test [2], the target named is human Dual Specificity Protein Phosphatase 3 (DUSP3), DUSP3 (gene 1845) (UniProt P51452). Nature of the test: NVS_ENZ_hDUSP3: NovaScreen (NVS) Enzymatic Assay for human Dual Specificity Protein Phosphatase 3 (DUSP3) (AID 2283152).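 Note: phosphatase activity of recombinant human DUSP3 on a fluorogenic substrate without cells.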 The gist of the method:
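Cell-free assay with recombinant human DUSP3 and fluorogenic substrate, read by fluorescence intensity. Primary screen ran duplicate at 25 uM; actives followed up in concentration series; loss of signal versus DMSO scored.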

The target of another test is CDK2 (gene 1017) (UniProt P24941). Nature of the test: NVS_ENZ_hCDK2: NovaScreen (NVS) Enzymatic Assay for human Cyclin-Cependent Kinase 2 (CDK2) (AID 2283144). An outline of the steps:
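Cell-free recombinant human CDK2 with fluorescent substrate, product separated by electrophoretic mobility shift; 1 hr read. Primary screen at 25 uM in duplicate, actives retested in concentration-response up to 50 uM; loss of signal versus DMSO.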

Test [3] has as its target human Colony Stimulating Factor 1 Receptor (CSF1R), CSF1R (gene 1436) (UniProt P07333). Nature of the test: NVS_ENZ_hCSF1R: NovaScreen (NVS) Enzymatic Assay for human Colony Stimulating Factor 1 Receptor (CSF1R) (AID 2283150). The gist of the method:
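Cell-free recombinant human CSF1R kinase with fluorescent substrate, product separated by electrophoretic mobility shift; read 1 h after dosing. Primary screen at 25 uM in duplicate, actives then in concentration-response up to 50 uM, relative to DMSO.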

Test [4] has as its target human Elastase, ELANE (gene 1991) (UniProt P08246). Description: NVS_ENZ_hElastase: NovaScreen (NVS) Enzymatic Assay for human Elastase (AID 2283153). An outline of the steps: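 Cell-free elastase from human neutrophils, 1.5 h after dosing, activity read by absorbance. Primary screen in duplicate at 25 uM; hits (e.g., 30% inhibition) rerun in singleton concentration-response up to 50 uM, fitted versus DMSO.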

In test [5] the target is human Ephrin type-A Receptor 1 (EphA1), EPHA1 (gene 2041) (UniProt P21709). Nature of the test: NVS_ENZ_hEphA1: NovaScreen (NVS) Enzymatic Assay for human Ephrin type-A Receptor 1 (EphA1) (AID 2283158).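 Note: activity is signal loss versus DMSO meaning EphA1 kinase inhibition.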 An outline of the steps: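 Cell-free kinase activity with recombinant protein, 1 hour after dosing; product separated by electrophoretic mobility shift, fluorescence read. Primary screen at 25 uM in duplicate; hits run as concentration-response up to 50 uM, relative to DMSO.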
human Ephrin type-A Receptor 1 (EphA1), EPHA1 (gene 2041), sequence (P21709 whole entry, looked up): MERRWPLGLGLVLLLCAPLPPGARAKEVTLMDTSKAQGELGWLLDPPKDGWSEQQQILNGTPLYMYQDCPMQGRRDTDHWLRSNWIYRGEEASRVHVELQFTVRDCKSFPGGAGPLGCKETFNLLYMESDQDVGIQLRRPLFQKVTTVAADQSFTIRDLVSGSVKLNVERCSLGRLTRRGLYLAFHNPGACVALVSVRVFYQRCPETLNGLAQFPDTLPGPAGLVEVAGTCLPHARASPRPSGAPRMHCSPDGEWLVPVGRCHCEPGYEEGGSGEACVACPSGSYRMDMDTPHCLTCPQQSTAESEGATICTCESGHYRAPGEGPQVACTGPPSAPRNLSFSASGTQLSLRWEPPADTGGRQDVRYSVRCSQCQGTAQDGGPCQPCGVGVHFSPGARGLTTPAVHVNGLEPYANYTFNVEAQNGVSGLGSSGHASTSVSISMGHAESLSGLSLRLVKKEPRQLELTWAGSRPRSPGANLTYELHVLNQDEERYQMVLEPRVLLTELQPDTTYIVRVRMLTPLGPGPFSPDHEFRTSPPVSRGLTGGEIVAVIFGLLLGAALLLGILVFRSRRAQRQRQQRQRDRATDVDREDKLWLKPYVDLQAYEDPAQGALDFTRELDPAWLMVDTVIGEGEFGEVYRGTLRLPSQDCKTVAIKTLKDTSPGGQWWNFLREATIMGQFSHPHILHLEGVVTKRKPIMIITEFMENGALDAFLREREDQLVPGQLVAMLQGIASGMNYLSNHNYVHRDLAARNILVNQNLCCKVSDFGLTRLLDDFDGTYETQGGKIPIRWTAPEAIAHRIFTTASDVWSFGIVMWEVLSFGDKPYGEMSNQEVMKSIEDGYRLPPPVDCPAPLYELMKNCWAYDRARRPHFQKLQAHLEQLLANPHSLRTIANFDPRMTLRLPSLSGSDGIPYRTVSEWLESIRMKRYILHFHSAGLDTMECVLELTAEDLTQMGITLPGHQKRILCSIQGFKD

Test [6] has as its target human FYN Proto-Oncogene, Src family Tyrosine Kinase (Fyn), FYN (gene 2534) (UniProt P06241). Nature of the test: NVS_ENZ_hFyn: NovaScreen (NVS) Enzymatic Assay for human FYN Proto-Oncogene, Src family Tyrosine Kinase (Fyn) (AID 2283161). An outline of the steps:
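Recombinant enzyme with fluorescent substrate, product separated by electrophoretic mobility shift; read 1 h after dosing. Duplicate 25 uM single-point screen, actives retested in concentration series; loss of signal vs DMSO.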

Test [7] concerns the target Glycogen synthase kinase-3 beta (Homo sapiens) (UniProt P49841). Description: NVS_ENZ_hGSK3b: NovaScreen (NVS) Enzymatic Assay for human Glycogen Synthase Kinase-3 beta (GSK3b) (AID 2283165). An outline of the steps:
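Recombinant enzyme with specific fluorescent substrate, 1 h, product separated by electrophoretic mobility shift. Primary duplicate screen at 25 uM; actives (e.g. 30% inhibition) followed in singleton concentration-response to 50 uM. Signal loss fitted versus DMSO.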

Test [8] concerns the target human Janus Kinase 2 (Jak2), JAK2 (gene 3717) (UniProt O60674). Nature of the test: NVS_ENZ_hJak2: NovaScreen (NVS) Enzymatic Assay for human Janus Kinase 2 (Jak2) (AID 2283169). An outline of the steps:
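Cell-free recombinant human JAK2 enzyme activity assay, fluorescence/electrophoretic mobility shift read 1 h after dosing. Screened in duplicate at 25 uM, then concentration-response up to 50 uM; activity as signal loss relative to DMSO.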

For test [9], the target named is human c-Jun N-terminal Kinases (JNK2), MAPK9 (gene 5601) (UniProt P45984). Nature of the test: NVS_ENZ_hJNK2: NovaScreen (NVS) Enzymatic Assay for human c-Jun N-terminal Kinases (JNK2) (AID 2283171). An outline of the steps:
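Cell-free recombinant human JNK2 activity assay; fluorescent substrate and product separated by electrophoretic mobility shift, read 1 h after dosing. Primary duplicate screen at 25 uM; actives run in concentration-response up to 50 uM, relative to DMSO.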

The target in test [10] is human LYN Proto-Oncogene, Src family Tyrosine Kinase (LynA), LYN (gene 4067) (UniProt P07948). Description: NVS_ENZ_hLynA: NovaScreen (NVS) Enzymatic Assay for human LYN Proto-Oncogene, Src family Tyrosine Kinase (LynA) (AID 2283173). The gist of the method:
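Recombinant kinase with fluorescent substrate; product separated from substrate by electrophoretic mobility shift and read 1 h after dosing. Duplicate screen at 25 uM, then concentration-response up to 50 uM; activity scored as signal loss against DMSO.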

For test [11], the target named is Mitogen-activated protein kinase 3 (Homo sapiens) (UniProt P27361). Description: NVS_ENZ_hMAPK3: NovaScreen (NVS) Enzymatic Assay for human Mitogen-Activated Protein Kinase 3 (MAPK 3) (AID 2283177). An outline of the steps: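 Cell-free enzymatic assay with recombinant protein and specific substrate; fluorescence and electrophoretic mobility shift read-out 1 h after dosing. Primary screen duplicate at 25 uM; actives then run in concentration-response up to 50 uM, loss of signal versus DMSO.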
Mitogen-activated protein kinase 3 (Homo sapiens), sequence (P27361 whole entry, looked up): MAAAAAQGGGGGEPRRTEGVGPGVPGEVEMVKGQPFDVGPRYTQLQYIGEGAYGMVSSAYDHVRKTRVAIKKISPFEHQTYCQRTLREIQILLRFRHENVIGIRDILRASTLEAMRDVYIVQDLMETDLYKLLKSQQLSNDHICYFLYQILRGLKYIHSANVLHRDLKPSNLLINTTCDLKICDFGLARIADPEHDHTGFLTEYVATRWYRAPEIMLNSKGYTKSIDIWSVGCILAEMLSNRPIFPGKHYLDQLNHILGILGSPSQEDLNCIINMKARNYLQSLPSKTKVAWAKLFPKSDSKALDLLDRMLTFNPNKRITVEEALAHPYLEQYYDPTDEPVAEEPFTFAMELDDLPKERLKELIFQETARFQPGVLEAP

Test [12] has as its target Collagenase 3 (Homo sapiens) (UniProt P45452). Description: NVS_ENZ_hMMP13: NovaScreen (NVS) Enzymatic Assay for human Matrix Metalloproteinase-13 (MMP13) (AID 2283182). The gist of the method: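 Recombinant MMP13 cleaving fluorescent substrate, cell-free, measured 1 h after dosing. Primary duplicate screen at 25 uM; actives tested in concentration-response up to 50 uM; loss of signal relative to DMSO.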

The target in test [13] is human Matrix Metalloproteinase-9 (MMP9), MMP9 (gene 4318) (UniProt P14780). Description: NVS_ENZ_hMMP9: NovaScreen (NVS) Enzymatic Assay for human Matrix Metalloproteinase-9 (MMP9) (AID 2283190).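 Note: cell-free recombinant MMP9 protease activity read by fluorescent substrate signal; active means inhibition seen as loss of fluorescence signal versus DMSO.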 An outline of the steps:
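Inhibition was scored as loss of fluorescence signal against DMSO controls. The recombinant protease was exposed to chemicals for 1 hour before reading; initial testing used 25 uM in duplicate.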

In test [14] the target is Histone deacetylase 3 (Homo sapiens) (UniProt O15379). Description: NVS_ENZ_hHDAC3: NovaScreen (NVS) Enzymatic Assay for human Histone Deacetylase 3 (HDAC3) (AID 2283163). An outline of the steps: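 Recombinant human HDAC3 with fluorescent substrate, 1 h after dosing; product separated from substrate by electrophoretic mobility shift and read by fluorescence. Primary screen at 25 uM in duplicate; actives (e.g. ≥30% inhibition) retested in concentration-response up to 50 uM.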

Test [15] has as its target human Esterase Plasma (ES), BCHE (gene 590) (UniProt P06276). Nature of the test: NVS_ENZ_hES: NovaScreen (NVS) Enzymatic Assay for human Esterase Plasma (ES) (AID 2283157). The gist of the method:
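Esterase from human plasma, cell-free, colorimetric absorbance read 0.25 h after dosing. Screened at 25 uM in duplicate, with threshold-passing chemicals run in concentration-response up to 50 uM; loss of signal fitted versus DMSO.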

Test [16] addresses human AKT serine/threonine Kinase 2 (AKT2), AKT2 (gene 208) (UniProt P31751). Nature of the test: NVS_ENZ_hAKT2: NovaScreen (NVS) Enzymatic Assay for human AKT serine/threonine Kinase 2 (AKT2) (AID 2283141). The gist of the method: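 Cell-free fluorescence/electrophoretic mobility shift readout of recombinant human AKT2 activity, 1 h after chemical dosing. Duplicate primary screen at 25 uM, then singleton concentration-response up to 50 uM; loss of signal versus DMSO baseline.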

The target in test [17] is human MAP Kinase-Activated Protein Kinase 2 (MAPKAPK2), MAPKAPK2 (gene 9261) (UniProt P49137). Nature of the test: NVS_ENZ_hMAPKAPK2: NovaScreen (NVS) Enzymatic Assay for human MAP Kinase-Activated Protein Kinase 2 (MAPKAPK2) (AID 2283178). The gist of the method: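 Cell-free recombinant human MAPKAPK2 activity measured by fluorescence with electrophoretic mobility shift separation of substrate and product, 1 hr after dosing. Loss of signal versus DMSO; primary screen at 25 uM, concentration-response up to 50 uM.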

The target in test [18] is human Matrix Metalloproteinase-3 (MMP3), MMP3 (gene 4314) (UniProt P08254). Description: NVS_ENZ_hMMP3: NovaScreen (NVS) Enzymatic Assay for human Matrix Metalloproteinase-3 (MMP3) (AID 2283185). An outline of the steps: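 Cell-free recombinant human MMP3 activity, fluorescence intensity read 1 h after dosing. Primary screen duplicate at 25 uM, actives retested in concentration series; loss of signal vs DMSO baseline.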

The target in test [19] is human Mitogen- and Stress-activated Protein Kinase-1 (Msk1), RPS6KA5 (gene 9252) (UniProt O75582). Nature of the test: NVS_ENZ_hMsk1: NovaScreen (NVS) Enzymatic Assay for human Mitogen- and Stress-activated Protein Kinase-1 (Msk1) (AID 2283187). The gist of the method:
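Recombinant kinase with fluorescent substrate; product separated by electrophoretic mobility shift, read 1 h after dosing. Screened in duplicate at 25 uM; hits (e.g. ≥30% inhibition) tested in concentration–response up to 50 uM. DMSO baseline.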

For orientation: AC50 means the midpoint of the concentration-response curve, whichever way the signal moves.

human Esterase Plasma (ES), BCHE (gene 590), sequence (P06276 whole entry, looked up): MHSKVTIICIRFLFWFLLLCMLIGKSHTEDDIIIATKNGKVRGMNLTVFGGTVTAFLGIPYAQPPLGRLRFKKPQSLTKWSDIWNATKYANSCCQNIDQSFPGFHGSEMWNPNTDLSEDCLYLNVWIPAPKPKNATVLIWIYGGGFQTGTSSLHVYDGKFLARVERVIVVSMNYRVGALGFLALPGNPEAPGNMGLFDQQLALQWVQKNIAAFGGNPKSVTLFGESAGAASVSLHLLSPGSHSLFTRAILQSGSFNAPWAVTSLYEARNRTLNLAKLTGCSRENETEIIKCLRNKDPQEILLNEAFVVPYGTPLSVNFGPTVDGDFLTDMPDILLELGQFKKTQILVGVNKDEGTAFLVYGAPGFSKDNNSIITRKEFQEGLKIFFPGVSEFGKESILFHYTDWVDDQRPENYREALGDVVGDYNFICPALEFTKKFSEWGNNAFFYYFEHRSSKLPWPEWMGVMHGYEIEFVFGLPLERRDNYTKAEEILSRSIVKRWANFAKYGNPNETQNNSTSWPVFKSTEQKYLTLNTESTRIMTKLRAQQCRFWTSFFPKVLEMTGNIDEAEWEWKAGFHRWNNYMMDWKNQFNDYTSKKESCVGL
Glycogen synthase kinase-3 beta (Homo sapiens), sequence (P49841 whole entry, looked up): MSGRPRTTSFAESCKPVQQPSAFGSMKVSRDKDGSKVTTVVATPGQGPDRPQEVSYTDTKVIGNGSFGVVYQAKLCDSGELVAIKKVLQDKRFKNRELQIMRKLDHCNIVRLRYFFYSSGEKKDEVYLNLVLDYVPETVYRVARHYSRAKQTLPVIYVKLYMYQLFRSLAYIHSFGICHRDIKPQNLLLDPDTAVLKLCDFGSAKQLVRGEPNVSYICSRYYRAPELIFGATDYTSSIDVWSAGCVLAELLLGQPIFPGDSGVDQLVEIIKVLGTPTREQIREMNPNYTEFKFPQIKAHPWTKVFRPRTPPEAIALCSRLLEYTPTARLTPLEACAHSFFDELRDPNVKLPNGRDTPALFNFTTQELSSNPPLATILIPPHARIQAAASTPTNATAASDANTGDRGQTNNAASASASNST
human Matrix Metalloproteinase-9 (MMP9), MMP9 (gene 4318), sequence (P14780 whole entry, looked up): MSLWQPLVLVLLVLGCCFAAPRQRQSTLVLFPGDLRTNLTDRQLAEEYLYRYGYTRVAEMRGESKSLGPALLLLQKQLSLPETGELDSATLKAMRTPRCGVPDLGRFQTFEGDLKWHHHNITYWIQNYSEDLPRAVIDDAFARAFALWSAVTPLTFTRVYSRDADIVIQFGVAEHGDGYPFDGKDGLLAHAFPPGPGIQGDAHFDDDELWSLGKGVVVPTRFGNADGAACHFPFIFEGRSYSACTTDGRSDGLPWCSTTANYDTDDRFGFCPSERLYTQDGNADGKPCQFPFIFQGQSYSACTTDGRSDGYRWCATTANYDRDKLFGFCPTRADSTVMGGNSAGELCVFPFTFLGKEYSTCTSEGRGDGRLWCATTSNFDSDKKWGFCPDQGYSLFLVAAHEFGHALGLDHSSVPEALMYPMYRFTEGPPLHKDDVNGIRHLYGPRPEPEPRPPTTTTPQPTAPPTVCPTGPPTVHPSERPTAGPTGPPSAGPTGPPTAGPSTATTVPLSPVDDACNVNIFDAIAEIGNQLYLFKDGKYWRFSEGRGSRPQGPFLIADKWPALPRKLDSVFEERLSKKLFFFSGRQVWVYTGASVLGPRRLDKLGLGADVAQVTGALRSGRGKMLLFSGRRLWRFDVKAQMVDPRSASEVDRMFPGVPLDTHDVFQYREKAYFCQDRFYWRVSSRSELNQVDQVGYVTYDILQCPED
human Dual Specificity Protein Phosphatase 3 (DUSP3), DUSP3 (gene 1845), sequence (P51452 whole entry, looked up): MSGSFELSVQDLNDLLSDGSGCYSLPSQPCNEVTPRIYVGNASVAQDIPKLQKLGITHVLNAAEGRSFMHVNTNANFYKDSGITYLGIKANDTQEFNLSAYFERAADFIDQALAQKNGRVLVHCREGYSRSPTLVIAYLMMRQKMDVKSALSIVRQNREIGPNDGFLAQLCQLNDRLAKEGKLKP
human c-Jun N-terminal Kinases (JNK2), MAPK9 (gene 5601), sequence (P45984 whole entry, looked up): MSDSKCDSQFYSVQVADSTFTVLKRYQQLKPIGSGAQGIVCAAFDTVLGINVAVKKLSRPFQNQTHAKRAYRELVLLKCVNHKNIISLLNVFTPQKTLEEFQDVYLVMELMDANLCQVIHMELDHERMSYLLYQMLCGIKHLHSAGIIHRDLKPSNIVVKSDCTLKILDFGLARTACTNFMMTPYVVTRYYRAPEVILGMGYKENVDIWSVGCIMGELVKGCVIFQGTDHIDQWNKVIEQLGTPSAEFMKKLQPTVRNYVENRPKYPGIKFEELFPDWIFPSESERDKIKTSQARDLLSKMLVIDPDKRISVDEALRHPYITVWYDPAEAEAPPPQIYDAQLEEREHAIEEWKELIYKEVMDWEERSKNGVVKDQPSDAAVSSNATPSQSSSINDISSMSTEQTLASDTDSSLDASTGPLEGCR
human Colony Stimulating Factor 1 Receptor (CSF1R), CSF1R (gene 1436), sequence (P07333 whole entry, looked up): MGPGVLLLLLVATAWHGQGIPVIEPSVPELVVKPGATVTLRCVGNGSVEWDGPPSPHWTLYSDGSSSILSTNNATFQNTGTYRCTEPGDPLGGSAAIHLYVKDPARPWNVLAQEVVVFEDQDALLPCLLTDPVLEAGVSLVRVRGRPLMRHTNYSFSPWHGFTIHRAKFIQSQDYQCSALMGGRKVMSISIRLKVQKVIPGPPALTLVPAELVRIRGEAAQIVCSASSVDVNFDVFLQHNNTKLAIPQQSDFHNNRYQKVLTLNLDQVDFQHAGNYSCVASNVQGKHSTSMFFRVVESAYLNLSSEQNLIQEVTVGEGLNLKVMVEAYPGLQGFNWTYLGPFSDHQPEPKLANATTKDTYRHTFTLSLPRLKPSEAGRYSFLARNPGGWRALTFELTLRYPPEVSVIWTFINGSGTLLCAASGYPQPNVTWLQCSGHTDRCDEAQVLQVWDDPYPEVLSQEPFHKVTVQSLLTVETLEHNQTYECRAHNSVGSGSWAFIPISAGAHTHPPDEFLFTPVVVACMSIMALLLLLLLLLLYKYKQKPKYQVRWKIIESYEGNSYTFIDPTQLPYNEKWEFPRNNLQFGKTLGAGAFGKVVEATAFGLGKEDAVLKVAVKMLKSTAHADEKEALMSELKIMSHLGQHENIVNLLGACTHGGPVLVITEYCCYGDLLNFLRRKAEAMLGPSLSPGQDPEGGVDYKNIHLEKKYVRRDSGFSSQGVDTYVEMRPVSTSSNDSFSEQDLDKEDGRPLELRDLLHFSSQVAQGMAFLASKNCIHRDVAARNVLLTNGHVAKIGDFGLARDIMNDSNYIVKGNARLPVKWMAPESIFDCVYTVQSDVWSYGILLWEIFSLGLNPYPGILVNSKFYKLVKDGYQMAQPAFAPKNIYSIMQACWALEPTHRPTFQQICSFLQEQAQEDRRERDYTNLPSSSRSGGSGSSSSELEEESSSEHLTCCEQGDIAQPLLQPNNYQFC
human Elastase, ELANE (gene 1991), sequence (P08246 whole entry, looked up): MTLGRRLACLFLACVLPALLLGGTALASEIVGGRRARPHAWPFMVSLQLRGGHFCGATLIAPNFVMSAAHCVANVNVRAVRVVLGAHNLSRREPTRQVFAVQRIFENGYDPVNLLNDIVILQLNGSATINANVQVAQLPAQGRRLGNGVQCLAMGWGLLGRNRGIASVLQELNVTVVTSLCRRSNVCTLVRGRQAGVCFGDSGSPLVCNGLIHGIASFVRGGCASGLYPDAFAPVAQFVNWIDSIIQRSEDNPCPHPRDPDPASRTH

For `CS(=O)(=O)c1ccc([C@@H](CC2CCCC2)C(=O)Nc2cnccn2)cc1Cl`, in test [1], the outcome was inactive. The AC50 in test [2] was 6.36 µM (active).

Turning to `Cc1[nH]nc2c1N=C(c1ccccc1Cl)c1cc([N+](=O)[O-])ccc1N2`, the AC50 with CDK2 (gene 1017) is 0.0067 µM (active); in test [3], 0.00229 µM (active); in test [2], 16.9 µM (active); in test [4], 4.93 µM (active); in test [5] it was 8.96 µM (active); in [7], 0.00229 µM (active). The half-maximal activity concentration (AC50) in test [8] is 0.00328 µM (active); in test [9], 35.8 µM (active); in test [10], 25 µM (active); in test [11], 25 µM (active); in [12], 16.2 µM (active). In test [6], the outcome was inactive.

As for `CCCCCCCCCCCCCCCCCC[N+](C)(C)Cc1ccccc1`, the AC50 in [2] is 4.54 µM (active). Besides, the call in [5] and in test [13] was inactive.

As for `O=C(NO)c1ccccc1`, the compound was called inactive in test [5].

As for `CC(C)(C)c1ccc(O)c(O)c1`, the outcome in test [5] was inactive.

As to `CCOC(C)=O`, in test [13], the AC50 is 4.98 µM (active).

Take `CCC(C)c1ccccc1O` (centres undefined): in test [14], the compound was classed as inactive.

With `O=C(CCCN1CCC(O)(c2ccc(Cl)cc2)CC1)c1ccc(F)cc1`, the AC50 in test [15] is 6.15 µM (active).

On to `CCCCc1oc2ccccc2c1C(=O)c1cc(I)c(OCCN(CC)CC)c(I)c1`, for which, in [15], the result was inactive.

Regarding `CCCCC=O`, the outcome in test [7] was inactive.

`O=C(c1ccccc1)c1ccccc1`: the compound was called inactive in test [7].

`Cc1ccc(C(=O)c2ccccc2)cc1`: the call in test [5] was inactive.

Turning to `CCCCCCCCCCCCCCCC(=O)OC`, the AC50 in test [2] was 6.25 µM (active).

For the compound `CCCCCCCCCCCC`, in test [5], the outcome was inactive.

For `CC1=NN(c2ccccc2)C(=O)C1`, the outcome in test [5] was inactive.

With `CN(C)CCOC(c1ccccc1)c1ccccc1`, in [15], the AC50 was 11.4 µM (active).

Regarding `CCCCCCCCCCCCCCC`, the result in test [12] was inactive.

As to `CCCCCCCCCCCCOS(=O)(=O)O`, the AC50 was 32.9 µM (active) in [16]; 29.1 µM (active) in test [3]; 37.5 µM (active) in test [9]; 18.1 µM (active) in test [11]; 36.7 µM (active) in test [18]; 43 µM (active) in test [19]. Also, the compound was classed as inactive (with CDK2 (gene 1017); in test [1]; in [5]; in [14]; in test [17]).

For `CCCCC(CC)C(=O)O` (centres undefined), in [13], the call was inactive.

Regarding `N=C(N)c1ccc(OCCCCCOc2ccc(C(=N)N)cc2)cc1`, in test [15], the AC50 is 6.56 µM (active).
